Test results reported in PubChem BioAssay AID1159580 (chemical genetic matrix, 2015).
Values joined by “and” are separate entries in the source; they are usually repeats but may differ in a detail not shown here. Equal entries are not always repeated. The campaign covered roughly 5,500 compounds. About 2,000 (36%) were called active. About 18% were inconclusive and are not listed. Rule as the data show it: active = normalized growth mostly below about 0.91 (no sharp cut-off); inconclusive = no clear call, values can overlap the other calls; inactive = mostly above about 0.92. The list shows a part of the results.

Experiment: chemical genetic growth profiling, strain panel (AID 1159580);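 also: tested at 20 µM; growth read once vehicle control cultures reached saturation at 30 °C; 1 = growth at the plate median or of vehicle wells; lower values mean less growth of the strain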
Details: S. cerevisiae deletion strains, growth OD

Measured: normalized growth

NCCCN
inactive: locus YAL021C, strain ccr4, stronger effect = lower value 1.02 | locus YAL026C, strain drs2, stronger effect = lower value 0.984 | locus YAL030W, strain snc1, stronger effect = lower value 0.989 | locus YBL061C, strain skt5, stronger effect = lower value 0.989 | locus YBR009C, strain hhf1, stronger effect = lower value 0.988 | locus YBR021W, strain FUR4, stronger effect = lower value 0.996 | locus YBR023C, strain chs3, stronger effect = lower value 0.982 | locus YBR171W, strain sec66, stronger effect = lower value 0.957 | locus YBR229C, strain ROT2, stronger effect = lower value 0.99 | locus YBR231C, strain swc5, stronger effect = lower value 0.984 | locus YBR279W, strain paf1, stronger effect = lower value 1 | locus YCL011C, strain gbp2, stronger effect = lower value 0.973 | locus YCL016C, strain dcc1, stronger effect = lower value 1 | locus YCL029C, strain bik1, stronger effect = lower value 0.984 | locus YCL061C, strain MRC1, stronger effect = lower value 1.01 | locus YCL069W, strain vba3, stronger effect = lower value 0.973 | locus YCR088W, strain abp1, stronger effect = lower value 0.982 | locus YDL005C, strain med2, stronger effect = lower value 0.977 | locus YDL035C, strain GPR1, stronger effect = lower value 1.03 | locus YDL040C, strain nat1, stronger effect = lower value 0.986 | locus YDL074C, strain BRE1, stronger effect = lower value 1.01 | locus YDL101C, strain DUN1, stronger effect = lower value 0.994 | locus YDL185W, strain tfp1, stronger effect = lower value 0.983 | locus YDL192W, strain arf1, stronger effect = lower value 0.998 | locus YDR001C, strain nth1, stronger effect = lower value 0.99 | locus YDR069C, strain doa4, stronger effect = lower value 0.987 | locus YDR101C, strain arx1, stronger effect = lower value 0.976 | locus YDR137W, strain rgp1, stronger effect = lower value 1.02 | locus YDR159W, strain sac3, stronger effect = lower value 0.961 | locus YDR162C, strain NBP2, stronger effect = lower value 1.01 | locus YDR195W, strain ref2 0.981 | locus YDR297W, strain sur2, stronger effect = lower value 0.996 | locus YDR318W, strain mcm21, stronger effect = lower value 1.01 | locus YDR334W, strain swr1, stronger effect = lower value 0.962 | locus YDR335W, strain msn5, stronger effect = lower value 0.987 | locus YDR388W, stronger effect = lower value 0.993 | locus YDR392W, strain spt3, stronger effect = lower value 0.964 | locus YDR502C, strain sam2, stronger effect = lower value 0.997 | locus YEL003W, strain gim4, stronger effect = lower value 0.976 | locus YEL037C, strain rad23, stronger effect = lower value 0.98 | locus YEL061C, strain CIN8 (second series), stronger effect = lower value 0.965 | locus YEL061C, strain CIN8, stronger effect = lower value 0.997 | locus YER015W, strain faa2, stronger effect = lower value 0.992 | locus YER016W, strain bim1, stronger effect = lower value 0.989 | locus YER110C, stronger effect = lower value 0.979 | locus YER111C, strain swi4, stronger effect = lower value 0.964 | locus YER155C, strain BEM2 (second series), stronger effect = lower value 0.966 | locus YER155C, strain BEM2, stronger effect = lower value 0.982 | locus YER167W, strain BCK2, stronger effect = lower value 0.989 | locus YFR010W, strain ubp6, stronger effect = lower value 0.958 | locus YGL078C, strain dbp3, stronger effect = lower value 0.999 | locus YGL086W, strain mad1, stronger effect = lower value 0.983 | locus YGL167C, strain pmr1, stronger effect = lower value 0.983 | locus YGL173C, strain kem1, stronger effect = lower value 0.972 | locus YGL227W, strain vid30, stronger effect = lower value 0.986 | locus YGL240W, strain doc1, stronger effect = lower value 0.979 | locus YGL248W, strain PDE1, stronger effect = lower value 1.01 | locus YGL253W, strain hxk2, stronger effect = lower value 0.968 | locus YGR078C, strain PAC10, stronger effect = lower value 1 | locus YGR135W, strain pre9, stronger effect = lower value 1.01 | locus YGR252W, strain gcn5, stronger effect = lower value 1.08 | locus YHR013C, strain ard1, stronger effect = lower value 0.972 | locus YHR027C, strain rpn1, stronger effect = lower value 1.01 | locus YHR030C, strain SLT2, stronger effect = lower value 0.997 and 0.973 | locus YHR079C, strain IRE1 (second series), stronger effect = lower value 0.994 | locus YHR079C, strain IRE1, stronger effect = lower value 0.976 | locus YHR094C, strain hxt1, stronger effect = lower value 0.979 | locus YHR129C, strain ARP1, stronger effect = lower value 1 | locus YHR142W, strain chs7, stronger effect = lower value 0.976 | locus YHR200W, strain rpn10, stronger effect = lower value 0.993 | locus YIL066C, strain RNR3, stronger effect = lower value 0.995 | locus YIL073C, strain SPO22, stronger effect = lower value 1.06 | locus YIL125W, strain kgd1, stronger effect = lower value 0.991 | locus YIR030C, strain dcg1, stronger effect = lower value 0.992 | locus YJL092W, strain hpr5, stronger effect = lower value 0.969 | locus YJL095W, strain BCK1 (second series), stronger effect = lower value 0.984 | locus YJL095W, strain BCK1, stronger effect = lower value 1.05 and 1.04 | locus YJL115W, strain asf1, stronger effect = lower value 0.956 | locus YJL129C, strain trk1, stronger effect = lower value 0.995 | locus YJL134W, strain LCB3, stronger effect = lower value 1 | locus YJL154C, strain vps35, stronger effect = lower value 0.981 | locus YJL164C, strain tpk1, stronger effect = lower value 1.01 | locus YJL166W, strain qcr8, stronger effect = lower value 0.989 | locus YJL168C, strain set2, stronger effect = lower value 0.983 | locus YJL187C, strain SWE1 (second series), stronger effect = lower value 1.01 | locus YJL187C, strain SWE1, stronger effect = lower value 1 | locus YJR043C, strain POL32, stronger effect = lower value 1.03
